# Screens: PubChem, The Scripps Research Institute Molecular Screening Center
# TEAD-YAP block = TEAD-YAP interaction inhibition; HEK-TIYL cells, TEAD-Gal4/YAP UAS-luciferase luminescence; inhibition, % at 9.12 µM; 640,000 compounds, 1.4% hits; in the data active = inhibition above about 32%;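 note: 0% = median of test compound wells and 100% = reference inhibitor wells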
# GPR151 ag = human GPR151 activation. PathHunter beta-arrestin GPR151 cells, luminescence. Q8TDV0. AID 1508602. activation, % at 11.2 µM. 650,000 compounds, 1% hits; in the data active = activation above about 4.9%;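 note: 0% = median of compound wells and 100% = cells with positive control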
# MITF inh = human MITF inhibition, primary screen. inhibition, % at 2.6 µM. AlphaScreen MITF homodimerization, bead proximity signal. 650,000 compounds, 0.91% hits. O75030; in the data active = inhibition above about 50%;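 note: 0% = vehicle wells with protein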
# Target sequence (O75030 whole entry, looked up): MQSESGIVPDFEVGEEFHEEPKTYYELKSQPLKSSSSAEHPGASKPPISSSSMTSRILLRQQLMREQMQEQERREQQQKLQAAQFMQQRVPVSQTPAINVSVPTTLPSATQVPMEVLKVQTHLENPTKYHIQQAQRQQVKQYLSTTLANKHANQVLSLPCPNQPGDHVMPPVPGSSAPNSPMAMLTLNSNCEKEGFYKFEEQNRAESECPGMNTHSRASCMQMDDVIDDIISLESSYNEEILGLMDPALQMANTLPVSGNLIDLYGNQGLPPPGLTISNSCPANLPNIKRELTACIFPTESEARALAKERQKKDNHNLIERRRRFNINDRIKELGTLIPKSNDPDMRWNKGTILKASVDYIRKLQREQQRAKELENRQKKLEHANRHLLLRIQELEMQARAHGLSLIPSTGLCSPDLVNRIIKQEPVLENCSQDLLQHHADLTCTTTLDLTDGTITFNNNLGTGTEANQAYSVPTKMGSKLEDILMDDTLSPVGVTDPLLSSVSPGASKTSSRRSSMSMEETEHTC
# FBW7 act = human FBW7 E3 ligase activation, primary screen. normalized activity (activation), % at 26.1 µM. Q969H0. AID 1259310. AlphaScreen FBW7–phospho-cyclin E peptide binding, activator screen. 650,000 compounds, 0.13% hits; in the data active = normalized activity above about 1.9%;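 note: purified mutant Fbw7 with reduced substrate affinity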
# MITF confirm = human MITF inhibition, confirmation; 4,700 compounds, 16% hits; inhibition, % at 2.6 µM; AlphaScreen MITF homodimerization, biotin/His-MITF beads; shares compounds with MITF inh;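 active = inhibition above a cutoff derived from the DMSO control wells, cut at about 28% in these data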;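 note: 0% = MITF dimer wells with DMSO only; inhibitors lower the bead chemiluminescence by keeping MITF from dimerizing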
# AlphaScreen intf2 = AlphaScreen optical interference, counter-screen; LysRS AlphaScreen counterscreen, signal interference, triplicate; shares compounds with MITF inh; inhibition, % at 2.6 µM; 4,700 compounds, 7.6% hits;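 active = inhibition above a cutoff derived from the DMSO control wells, cut at about 30% in these data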
# GPR151 conf act = human GPR151 activation, confirmation screen; activation, % at 11.2 µM; shares compounds with GPR151 ag; AID 1508609; 6,700 tested, under 10 active; GPR151 PathHunter beta-arrestin cells, luminescence, 90 min; % of EA-reagent control over plate median;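 active = mean percent activation across replicates above the confirmation screen cutoff of 4.91%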
# GPR119 ag = activates human GPR119 in a GPR151 counter-screen; activation, % at 11.2 µM; GPR119 PathHunter beta-arrestin cells, luminescence, 90 min; 0 = compound-well median, 100 = enzyme-acceptor control; 6,700 compounds, 0.3% hits; shares compounds with GPR151 ag;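 active = mean percent activation in the counterscreen above 29.09%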;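 note: counterscreen on off-target GPR119 to flag nonselective hits from the GPR151 activator screen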
# Starred values were filed as active, the others as inactive; . = no result given; ! = a repeat was not active. Compounds with a hit are over-represented: about 3.4% of the library has one in this group of screens.
SMILES,TEAD-YAP block,GPR151 ag,MITF inh,FBW7 act,GPR151 conf act,GPR119 ag,others
O=C(O)c1ccc(N2CCCC2=O)cc1O,2.3,-1.1,7.3,0.0,.,.,
CCN(CC)CCn1c(N)c(C(=O)Nc2ccccc2C)sc1=S,2.0,6.0*,2.8,-0.1,0.6,10.4,
O=C(Nc1cccc(S(=O)(=O)NCc2ccco2)c1)c1cc(F)c(F)c(F)c1F,7.7,4.9*,-5.9,0.0,-0.1,4.2,
COc1ccccc1-n1c(=S)sc2c(=O)n(-c3ccccc3)c(SCC(=O)NC3CCCCC3)nc21,-4.5,6.0*,15.5,0.1,-1.0,-19.9,
COc1ccc(CCN(C)C2CCCN(Cc3c(C)nn(C)c3Cl)C2)cc1OC (centres undefined),9.3,5.9*,11.8,0.1,0.3,4.4,
Fc1ccc(-c2[nH]ncc2CCN2CCOCC2)cc1,9.8,9.9*,-0.4,-0.1,1.2,5.8,
CCOC(=O)N1CCN(C(=O)C2CCN(C/C(C)=C/c3ccccc3)CC2)CC1,1.7,6.6*,57.9*,0.1,-0.4,7.1,MITF confirm=11.3;AlphaScreen intf2=12.2
O=C(O)CCC(=O)NCc1cccnc1,4.8,7.5*,-7.8,0.5,0.8,12.4,
CCNc1cc(N2CCN(C(=O)c3cccc(Br)c3)CC2)ccc1[N+](=O)[O-],-3.5,0.3,11.7,0.4,.,.,
CCc1ccc2c(c1)cc(CN(Cc1ccco1)C(=O)COC)c1nnnn12,-0.5,-0.7,2.0,-0.1,.,.,
O=C(CCC1CCCC1)N1CCN(C(=O)c2cccc(F)c2)CC1,-10.0,-0.8,-12.3,0.1,.,.,
COc1ccc2c(-c3csc(N)n3)c[nH]c2c1,13.6,8.4*,-2.2,-0.5,0.2,6.0,
COCCNC(=O)c1ccc(OC)cc1,-2.4,4.9*,-1.3,0.6,1.8,0.8,
COc1ccccc1NC(=O)CC(O)(C(F)(F)F)C(F)(F)F,14.3,5.8*,2.9,0.4,0.4,0.6,
COc1cccc(N2C(=O)NC(=O)/C(=C/c3cc(OC)c(O)c([N+](=O)[O-])c3)C2=O)c1,-2.4,-0.8,6.5,-0.1,.,.,
CCOC(=O)c1c(NC(=O)COC(=O)c2ccc(N)c([N+](=O)[O-])c2)sc2c1CCCC2,0.0,1.8,0.1,0.1,.,.,
COC(=O)c1ccccc1NC(=O)CN(c1ccc(OC)cc1OC)S(C)(=O)=O,11.9,9.5*,-1.3,-0.1,-0.6,0.3,
CNC(=O)Cn1nc(C(=O)O)c2ccccc2c1=O,5.9,-1.2,-3.5,0.2,.,.,
CC1=C(C(=O)OC2CCCC2)C(c2ccccc2I)NC(=O)N1C (centres undefined),-11.6,-0.5,6.8,0.1,.,.,
Cc1cc(N2CCCC(C(=O)NC34CC5CC(CC(C5)C3)C4)C2)nc(N)n1 (centres undefined),-13.9,-0.6,7.2,0.6,.,.,
O=C1CCCN1CCn1cnc2c(NCCO)nc(NC3CCN(Cc4ccccc4)CC3)nc21,-12.2,-1.8,-1.6,0.0,.,.,
Nc1ncnc(Nc2ccc(Nc3ccccc3)cc2)c1[N+](=O)[O-],7.0,8.7*,23.1,0.3,-1.6,-1.4,
Cc1ccc(OCC(=O)NC23CC4CC(CC(C4)C2)C3)cc1C,-43.2,5.1*,4.6,0.1,0.1,-10.2,
Cc1ccc(Cl)cc1NC(=O)c1ccc(N2CC3CC(C2)c2cccc(=O)n2C3)c(NC(=O)c2cccs2)c1 (centres undefined),-11.4,-1.5,11.5,0.2,.,.,
OC1CCN(Cc2cccc(F)c2)CC1,1.3,0.0,28.1,-0.2,.,.,
Cc1cccc(NC(=O)c2cc3ccccc3oc2=O)c1,-37.5,-2.2,14.4,0.1,.,.,
CC(Oc1ccc(C(C)(C)C)cc1)C(=O)NC1CCS(=O)(=O)C1 (centres undefined),2.5,5.2*,-13.2,-0.1,-0.5,-7.3,
CNS(=O)(=O)c1ccc2nc(NC(=O)C3CCCO3)sc2c1 (centres undefined),-9.2,1.9,-1.1,-0.1,.,.,
O=c1c(-c2nc3ccccc3s2)coc2cc(O)ccc12,-29.4,-2.9,20.8,0.0,.,.,
O=C(NCC1CCCN(Cc2ccc(CO)o2)C1)c1ccc(-c2ccccc2)cc1 (centres undefined),-6.2,16.5*,9.5,-0.1,-0.5,-6.6,
